Results on 76 compounds are retold here after PubChem BioAssay AID602393 (Broad Institute, 2012).

About 7,000 (2%) of roughly 350,000 compounds were called active. What follows is part of a selection rich in actives, with near analogues and random picks from the rest. Unmarked numbers belong to inactive results. Rule as the data show it: active = activation above about 40%; inconclusive = no clear call, values can overlap the other calls; inactive = below that.

The nature of the test: raisers of Bmi1 knock-in reporter signal – mouse ES cells, Bmi1 luciferase knock-in, single point, esBAF inhibitor project, primary screen (AID 602393).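 Also: 0% = median of the plate's neutral control wells and 100% = double that signal; a rise in the Bmi1 reporter signal indicates esBAF inhibition.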 The note with it: 24 h, at 12.5 µM, active compounds read high, 100% = twice the neutral-well signal.
As for `CO[C@@H]1CN(C)C(=O)c2cc(NC(=O)C3CC3)ccc2OC[C@@H](C)N(C(=O)c2ccccc2F)C[C@@H]1C`, the reporter increase is -20.7%.

In the case of `O=C(c1cc(-c2ccc(Cl)cc2)on1)N1CCN(c2ccccc2)CC1`, the reporter increase was 60.8% (active).

Regarding `Oc1ccc(-n2nnnc2SCc2c(F)cccc2Cl)cc1`, the reporter increase is -6.31%.

As to `O=C(CN1CCCCCC1)Nc1ccc(Cl)cc1F`, the reporter increase is -12.4%.

As to `O=C(C[C@@H]1C[C@@H]2c3cc(NC(=O)C4CCOCC4)ccc3O[C@@H]2[C@H](CO)O1)NCc1ccncc1`, the reporter increase is -0.887%.

On to `CCOC(=O)CN1C(=O)C(=O)c2cc(C)ccc21`, for which the reporter increase is -5.46%.

With `C/C=C/c1ccc([C@H]2[C@@H](CO)N(C(=O)CC)[C@H]2CN(C)C(=O)C2CC2)cc1`, the reporter increase was 5.87%.

Consider `O=C(OCC(=O)c1c[nH]c2ccccc12)c1cccc(O)c1`, for which the reporter increase was 96.8% (active).

Turning to `CC(C)NC(=O)N(C)C[C@H]1Oc2c(NC(=O)c3ccncc3)cccc2C(=O)N([C@@H](C)CO)C[C@H]1C`, the reporter increase was 1.56%.

Consider `C(=N\Nc1ccc2ccccc2n1)/c1ccc2c(c1)OCO2`, for which the reporter increase was -72.8%.

Regarding `Cc1ccc(C)c(S(=O)(=O)N2CCCOC2CNC(=O)C(=O)NC2CCCCC2)c1` (stereo unspecified), the reporter increase was 51.3% (active).

Take `C[C@H](CO)N1C[C@H](C)[C@H](CN(C)Cc2ccncc2)Oc2ccc(N(C)C)cc2C1=O`: the reporter increase was -1.91%.

As for `CCC(=O)N(C)C[C@H]1Oc2ncc(-c3ccccc3OC)cc2C(=O)N([C@H](C)CO)C[C@H]1C`, the reporter increase is 2.4%.

Turning to `C=CCNC(=O)c1cc(-c2ccccc2O)on1`, the reporter increase was 35.4%.

Take `COCCN1CCN(C(=O)c2cc(COc3ccc(F)cc3Cl)on2)CC1`: the reporter increase was -1.67%.

Take `O=C(C[C@H]1CC[C@@H]2[C@H](COC[C@@H](O)CN2Cc2cc(F)cc(F)c2)O1)NC1CCC1`: the reporter increase was 2.1%.

For the compound `C[C@@H]1CCCCO[C@H](CN(C)Cc2ccc3c(c2)OCO3)[C@@H](C)CN([C@H](C)CO)C(=O)c2cc(N(C)C)ccc2O1`, the reporter increase was 0.519%.

For the compound `Cc1ccc(-n2ncc3c(Nc4cccc(C(=O)O)c4)ncnc32)cc1`, the reporter increase was 57.1% (active).

Turning to `CN1c2ccc(C3=CCCCC3)cc2[C@H]2[C@H](CCN2S(=O)(=O)c2ccccc2)[C@@H]1CO`, the reporter increase was 3.61%.

`CCC(=O)Nc1ccc2c(c1)C(=O)N(C)[C@@H]1CC[C@@H](CC(=O)N[C@@H](C)c3ccccc3)O[C@@H]1CO2`: the reporter increase was -1.27%.

As to `Cc1ccc(C)c(OCc2cc(C(=O)N3CCN(c4cnccn4)CC3)no2)c1`, the reporter increase is 3.21%.

On to `COc1cccc(C(=O)NNS(=O)(=O)c2ccc(F)cc2)c1`, for which the reporter increase is -2.92%.

With `CN1C(=O)c2cc(NC(=O)c3ccccc3)ccc2OC[C@@H]2O[C@H](CC(=O)NCC3CC3)CC[C@@H]21`, the reporter increase is 6.3%.

As for `COC(=O)c1c(C)[nH]c(C(=O)NCCc2ccc(S(N)(=O)=O)cc2)c1C`, the reporter increase was -4.52%.

Regarding `O=C(C[C@H]1C=C[C@@H](NS(=O)(=O)c2ccc(F)cc2)[C@@H](CO)O1)NC1CCC1`, the reporter increase was -2.06%.

As for `CCCNC(=O)N(C)C[C@H]1Oc2cc(-c3ccncc3)ccc2S(=O)(=O)N([C@H](C)CO)C[C@@H]1C`, the reporter increase was 6.74%.

In the case of `O=C(Nc1ccon1)c1sc2ccccc2c1Cl`, the reporter increase is 48.7% (active).

Consider `Cc1noc(C)c1S(=O)(=O)Nc1ccc2c(c1)C(=O)N([C@H](C)CO)C[C@@H](C)[C@@H](CN(C)Cc1ccccc1)OCCCC[C@@H](C)O2`, for which the reporter increase was 3.09%.

`CCc1c(C)sc(NC(=O)c2ccc(Br)o2)c1C(=O)OC`: the reporter increase was 0.318%.

For `C[C@@H]1CN([C@H](C)CO)S(=O)(=O)c2ccc(C#CCN(C)C)cc2O[C@@H]1CN(C)C(=O)C1CCCCC1`, the reporter increase is -0.287%.

Turning to `O=C(N[C@H]1CC[C@@H](CCNC(=O)C2CCC2)O[C@@H]1CO)c1ccncc1`, the reporter increase is -1.2%.

As to `CO[C@H]1CC[C@@H]2CCOc3c(C#N)cccc3C(=O)N(C)C[C@H](C)C(=O)N(C)C[C@H]1O2`, the reporter increase was 4.38%.

For the compound `CCCNC(=O)Nc1ccc2c(c1)C(=O)N(C)C[C@@H](OC)[C@H](C)CN(C(=O)C1CCCCC1)[C@H](C)CO2`, the reporter increase is 5.09%.

Take `O=C(CSc1nc2ccccc2[nH]1)c1cccs1`: the reporter increase is 79.4% (active).

Take `O=c1cc(CCl)nc2scc(-c3ccccc3)n12`: the reporter increase was -3.84%.

On to `C[C@@H]1CCCCO[C@H](CN(C)C(=O)CCC(F)(F)F)[C@H](C)CN([C@@H](C)CO)C(=O)c2cc(NC(=O)CCCCCC(=O)Nc3ccccc3N)ccc2O1`, for which the reporter increase was 1.1%.

Turning to `CN1C(=O)c2cc(NC(=O)C3CCCCC3)ccc2OC[C@H]2O[C@@H](CC(=O)NC3CCCC3)CC[C@@H]21`, the reporter increase was 0.376%.

For `CCc1sc(C(=O)N2CCN(CC(=O)Nc3cccc(F)c3)CC2)cc1C`, the reporter increase was 79.7% (active).

Take `Cc1ccc(S/C(=N\S(=O)(=O)c2ccc(Cl)cc2)c2ccccc2)cc1`: the reporter increase is -7.08%.

Regarding `COc1ccc(S(=O)(=O)N(C)C[C@H]2Oc3ccc(NC(=O)Nc4c(C)noc4C)cc3C(=O)N([C@@H](C)CO)C[C@@H]2C)cc1`, the reporter increase was -2.46%.

In the case of `CCCNC(=O)[C@@H]1[C@@H](CO)[C@@H]2Cn3c(ccc(-c4cccc(OC)c4)c3=O)[C@H]1N2C(=O)NCCC`, the reporter increase is 1.23%.

Take `CCCc1cc(C(=O)N2CCCC(CO)(CCCc3ccccc3)C2)n(C)n1` (stereo unspecified): the reporter increase was 9.89%.

Take `COCCNC(=O)C[C@H]1CC[C@@H]2[C@@H](COc3ccc(NC(=O)C4CCOCC4)cc3C(=O)N2C)O1`: the reporter increase was 0.774%.

On to `CO[C@@H]1CC[C@H]2CCOc3c(C#N)cccc3C(=O)N(C)C[C@@H](OC)[C@H](C)C(=O)N(C)C[C@@H]1O2`, for which the reporter increase was -3.58%.

On to `CCn1c(SCC(=O)Nc2nccs2)nnc1-c1ccncc1`, for which the reporter increase was -8.57%.

Take `COc1ccc(C2CC(c3ccccc3)=NN2C(=O)c2ccc(Cl)c([N+](=O)[O-])c2)cc1` (stereo unspecified): the reporter increase was -0.268%.

Regarding `C[C@H](CO)N1C[C@H](C)[C@H](CN(C)CC2CC2)OCCCC[C@H](C)Oc2ccc(NC(=O)c3ccncc3)cc2C1=O`, the reporter increase was -1.67%.

As for `O=C(OCC(=O)N1CCCCCC1)c1cccc(Cl)c1Cl`, the reporter increase is 46.9% (active).

Take `CCCNC(=O)N1[C@H](CNC(=O)c2cccc(F)c2)[C@H](c2ccccc2)[C@@H]1CO`: the reporter increase is 3.53%.

For `CC(=O)c1ccc(NC(=O)c2sc3nc4n(c(=O)c3c2C)CCCCC4)cc1`, the reporter increase is 56.1% (active).

In the case of `CC(C)(C)NC(=O)NC(=O)COC(=O)CCC1CCCCC1`, the reporter increase was -5.79%.

Consider `N=c1c2c(-c3ccccc3)c(-c3ccccc3)n(Cc3ccccc3)c2ncn1CCCO`, for which the reporter increase was -11.6%.

In the case of `CCOC(=O)c1oc2ccccc2c1NC(=O)c1cccs1`, the reporter increase is -0.529%.

Turning to `COc1cccc(/C=C/C(=O)Nc2ccc3c(c2)OCCO3)c1`, the reporter increase is 52.9% (active).

As to `CCOC(=O)C1(Cc2ccccc2C)CCCN(S(C)(=O)=O)C1` (stereo unspecified), the reporter increase was -5.66%.

In the case of `O=C(N/N=C\c1cccc(Br)c1)c1ccccc1-n1cccc1`, the reporter increase is 3.44%.

On to `O=C(Oc1ccc([N+](=O)[O-])cc1)c1ccc2ccccc2n1`, for which the reporter increase is 0.987%.

On to `Cc1ccc(-c2cnc3c(c2)C(=O)N([C@H](C)CO)C[C@@H](C)[C@@H](CN(C)C(=O)CN(C)C)O3)cc1`, for which the reporter increase is -1.4%.

Regarding `Cc1ccccc1-c1ccc([C@@H]2[C@H](CO)N3CCCCN(S(=O)(=O)c4ccc(F)cc4)C[C@@H]23)cc1`, the reporter increase is -4.12%.

Take `CN(C)CC(=O)Nc1ccc2c(c1)[C@H]1C[C@@H](CC(=O)NCc3ccccn3)O[C@@H](CO)[C@H]1O2`: the reporter increase is -2.09%.

With `C/C(=N\c1nc2ccccc2n1C)c1cc(Cl)ccc1O`, the reporter increase was -2.25%.

As to `NS(=O)(=O)c1ccc(Nc2nc(-c3ccccc3)cs2)cc1`, the reporter increase was 47.4% (active).

On to `Cc1ccc(NC(=O)c2ccn(C(=O)Nc3ccccc3)n2)c(C)c1`, for which the reporter increase is 33.7%.

On to `CC(=O)Nc1ccc(S(=O)(=O)N(C)CC(=O)NCCC2=CCCCC2)cc1`, for which the reporter increase was -5.82%.

With `O=C(Cc1c(F)cccc1Cl)N1CCN(C(=O)c2ccco2)CC1`, the reporter increase is 3.68%.

Regarding `CN(C)S(=O)(=O)c1ccc2oc(SCC(=O)Nc3ccccc3F)nc2c1`, the reporter increase was 56% (active).

Take `CN1CCc2ccccc2C1Cc1ccccc1NC(=O)c1sc2ccccc2c1Cl` (stereo unspecified): the reporter increase was 51%.

Take `CCC1C(=O)NCCN1C(=O)c1ccc2nc(Cc3ccc(OC)cc3)oc2c1` (stereo unspecified): the reporter increase is 0.998%.

In the case of `C[C@H](CO)N1C[C@H](C)[C@H](CN(C)S(=O)(=O)c2ccccc2)Oc2ccc(NC(=O)Cn3cnnn3)cc2C1=O`, the reporter increase was 2.23%.

In the case of `O=C(CNC(=O)c1cc2c(s1)CCC2)Nc1ccccc1Br`, the reporter increase is 30.7%.

Consider `O=C(C[C@H]1C=C[C@@H](NC(=O)CC2CC2)[C@H](CO)O1)NCc1ccc(-c2ccccc2)cc1`, for which the reporter increase was 1.19%.

As to `COc1ccc(C(=O)CCc2ccccc2O)c(OC)c1`, the reporter increase is 92.4% (active).

For `CCC(=O)Nc1ccc2c(c1)OC[C@H](C)N(Cc1ccccc1OC)C[C@@H](C)[C@@H](OC)CN(C)C2=O`, the reporter increase is 4.11%.

As for `O=C(NCc1ccc2c(c1)OCO2)c1ccc(Cl)s1`, the reporter increase was 16.1%.

For `CCOc1ccc(OCc2ccc(C(=O)Nc3cccc(C)n3)o2)cc1`, the reporter increase is 37.5%.

For `CN(C)c1cc[n+](Cc2ccccc2)cc1`, the reporter increase was 12.9%.
